In PubChem BioAssay AID2782 (National Center for Advancing Translational Sciences (NCATS), 2010) one finds Potency data, which are given here for 19 compounds.

Inconclusive results are not listed. Where a call stands in place of a potency, no number is given. Active and inactive are the calls of the source. The call rests on the fitted dose curve; in most records, active means well fitted inhibition curve with a large enough effect in the polarisation, with a control signal flat (not every such curve was filed as active); inconclusive means small, poorly fitted or top-dose-only effect, or effect the other way, or a change in a side signal; inactive means no such curve, though single readings can be large or run the other way; the % refers to the polarisation.
Potency means the concentration at half of the fitted maximal effect.

The experiment can be described thus: Confirmation of Inhibitors Targeting the Menin-MLL Interaction in MLL Related Leukemias: Competition With Texas Red Labeled MLL-derived Mutant Peptide. The conditions noted are these: fluorescence polarization, Texas Red MLL peptide displacement; series mostly up to 94.6 µM. The gist of the method:
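FP competition using menin at 200 nM with Texas Red-labeled mutant MLL peptide (50 nM) plus fluorescein MLL-w.t. peptide (25 nM) in 50 mM Tris-HCl pH 7.5, 50 mM NaCl, 1 mM DTT, 0.05% BSA; compound added, 1 hr ambient; polarization read per label.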
As for `O=C(/C=C/c1ccccc1)Nc1nnc(SCC(=O)c2ccc3ccccc3c2)s1`, the Potency was 17.8 µM (active).

Take `CN(C)C(CNc1ncnc2sc3c(c12)CCCCC3)c1ccco1` (centres undefined): the Potency was 141 µM (active). In the case of `CCc1ccccc1NC(=O)COc1cccc(-n2cnnn2)c1` it was “inactive”. In the case of `CCCCC(=O)NC(=S)Nc1nnn(CCC)n1` it was “inactive”. Regarding `CCN(CC)Cc1cc2[nH]c3c4ccc(Cl)cc4ncc3c2cc1OC`, the Potency was 56.4 µM (active). For the compound `COc1ccccc1/C=N/n1c(N)c(S(=O)(=O)c2cccs2)c2nc3ccccc3nc21`, the Potency result was “inactive”. In the case of `CCCn1c(=O)c(C(=O)Nc2ccccc2C(=O)OCC)c(O)c2ccccc21` it was “inactive”; in that of `CCn1ncc(C(=O)Nc2cc(C)on2)c1C`, “inactive”; in that of `COCCNC(=O)C(OC(=O)c1nsc(Cl)c1Cl)C(C)C` (centres undefined), “inactive”. Regarding `CCOC(=O)C1CCN(CC(O)COCc2ccccc2)CC1` (centres undefined), the Potency entry was “inactive”. For `O=C1C(Cl)=C(NCCN2CCOCC2)C(=O)c2ncccc21`, the Potency result was “inactive”. Regarding `O=C(Nc1cc(Br)ccc1O)c1cc(-c2ccccc2)on1`, the Potency was 20 µM (active). As for `CC(=O)O[C@H]1CSC[C@H]1NC(=O)c1ccccc1`, the Potency entry is “inactive”. In the case of `Cc1ccc(C2=NN(C(=O)c3ccccc3F)C(c3ccccc3F)C2)cc1` (centres undefined) it was “inactive”.

`Cc1ccc(C(=O)Sc2cccccc2=O)cc1`: the Potency result is “inactive”. `COc1ccccc1C(=O)Nc1ccccc1SC(=O)c1ccccc1OC`: the Potency entry was “inactive”.

For the compound `CC(=O)c1c(O)cc(O)cc1CC(=O)O`, the Potency result was “inactive”. The value for `CCC(=O)Nc1ccc(-c2cc(-c3ccccc3)nc(-c3ccc(NC(=O)CC)cc3)n2)cc1` was 39.8 µM (active); that for `CCC(C)CCCCC(=O)N[C@@H](CCN)C(=O)N[C@H](C(=O)N[C@@H](CCN)C(=O)N[C@H]1CCNC(=O)C([C@@H](C)O)NC(=O)[C@@H](CCN)NC(=O)[C@H](CCN)NC(=O)[C@H](CC(C)C)NC(=O)[C@@H](CC(C)C)NC(=O)[C@H](CCN)NC1=O)[C@@H](C)O` (some centres undefined) was 7.94 µM (active).
